Rows were chosen to be rich in hits. Some 2.9% of all compounds tested hit in one or more screens of this group.
DRD3 antagonist: D3 dopamine receptor (human) antagonism | P35462 | D3R cells, DiscoveRx beta-arrestin luminescence, antagonist mode; active compounds read low | max response, negative = inhibition, % | 360,000 compounds, 2.5% hits | AID 652054; in the data active = max response below about -50%; inconclusive = no clear call, values can overlap the other calls; note: % is set by controls: 0 for no effect and ±100 for the full control effect
Target sequence (P35462 whole entry, looked up): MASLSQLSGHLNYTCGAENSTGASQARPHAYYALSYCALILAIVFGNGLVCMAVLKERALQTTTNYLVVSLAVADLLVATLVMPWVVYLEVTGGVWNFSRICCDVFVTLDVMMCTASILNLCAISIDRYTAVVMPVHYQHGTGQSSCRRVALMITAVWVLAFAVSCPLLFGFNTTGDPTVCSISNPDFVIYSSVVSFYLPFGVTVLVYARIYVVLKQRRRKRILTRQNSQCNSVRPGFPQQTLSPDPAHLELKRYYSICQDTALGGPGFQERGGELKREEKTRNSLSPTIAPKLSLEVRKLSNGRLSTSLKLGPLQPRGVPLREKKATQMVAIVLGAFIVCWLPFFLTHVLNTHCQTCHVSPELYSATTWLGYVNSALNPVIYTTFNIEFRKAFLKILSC
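Cells plated overnight at 1500 cells/well, then exposed to library compounds with dopamine controls for 90 minutes at 37 degrees C. DiscoveRx reagent added for 30–60 minutes at room temperature; luminescence read, quantitative HTS format.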
DRD3 agonist: D3 dopamine receptor (human) agonism. D3R DiscoveRx beta-arrestin cells, luminescence, 90 min. 410,000 compounds, 0.58% hits. max activation, %; in the data active = max activation above about 30%; note: 0% is about no effect
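Agonist-mode cell screen: cells plated at 1500/well and incubated overnight at 37 °C, then exposed to library compounds for 90 min at 37 °C. Detection reagent was added for 30–60 min at room temperature, and luminescence was read.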
Integrin act MD: integrin-mediated muscular dystrophy alleviation activation; alpha7betagal myoblasts, beta-gal FDG fluorescence, 48 h; Potency, µM (series often up to 38.3 µM), inactives show top-dose activation, hits mostly activators; 350,000 compounds, 0.064% hits; AID 624291; active = well fitted activation curve with a large enough effect; inconclusive = small, poorly fitted or top-dose-only effect; inactive = no such curve, though single readings can be large or run the other way;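 note: potency is the fitted concentration of half-maximal effect; 100% = response of the positive control SU9516; nearly all actives have a fitted effect of over 60% in size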
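alpha7betagal+/- myoblasts (passage 13, 250/well) treated 48 h at 37C with compounds at 1:260 dilution of DMSO stock. Lysed, then beta-galactosidase activity read as FDG fluorescence (ex 480/em 540) after 30 min, with pre-read for autofluorescence.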
* hit, by the source's call; ? = inconclusive; . = no result shown; ! = not active in a repeat; [ ] = remark or other dose.

SMILES | DRD3 antagonist | DRD3 agonist | Integrin act MD
O=C(CSc1nc(C(F)(F)F)cc(=O)[nH]1)N1CCCCCC1 | -2.2 | 3.5 | 11.6%
O=C(c1ccccc1)c1ccc(OCC(O)CN2CCN(S(=O)(=O)N3CCCCC3)CC2)cc1 (centres undefined) | 24.0 | 1.2 | -16.5%[7.66 µM]
CCOC(=O)CCC(NC(=O)CCCCC(=O)NC(CCC(=O)OCC)C(=O)OCC)C(=O)OCC (centres undefined) | 1.2 | 0.8 | -17.1%
Cc1nn(-c2ccccc2)c(C)c1NC(=O)COC(=O)CCCOc1ccccc1 | -6.7 | 1.3 | -6.1%
Cc1sc2ncnc(N3CCC(C(=O)NNC(=O)COc4ccccc4F)CC3)c2c1C | 9.9 | 33.6* | 0.7%
CCOc1ccc(C(=O)N2CCN=C2SC)cc1OCC | 4.5 | -0.2 | -3.0%
COc1cc(C)ccc1OC(C)C(=O)Nc1ccc(N2CCCCC2)cc1 (centres undefined) | -8.0 | 6.4 | -9.2%
O=C1NC(Cc2ccccc2)c2nc3cc(F)c(F)cc3c(=O)n2-c2ncccc21 (centres undefined) | 9.5 | 3.2 | 6.1%
Cc1cc(C)cc(OC(=O)CS(=O)c2ccc(C(F)(F)F)cc2[N+](=O)[O-])c1 (centres undefined) | -73.3* | -8.9 | -46.0%
CC(C)(C)NC(=O)c1ccc2c(c1)C(=O)N(Cc1ccco1)C2=O | -12.2 | 13.1 | 17.1%
Cc1c(-c2nc(-c3ccccc3)no2)nnn1-c1cccc(C(F)(F)F)c1 | . | 1.6 | .
Cc1ccnc(NC(=O)Nc2cccc(F)c2)n1 | 3.7 | 6.7 | ?
O=C(NC1CCN(Cc2ccccc2)CC1)c1cncc(Br)c1 | -85.8* | -22.0 | 2.7%
C=CCc1ccc(OCCCCN2CC(C)OC(C)C2)c(OC)c1 (centres undefined) | -68.7* | -5.8 | 10.5%
Cc1ccccc1OCC(O)CN1CCN(C)CC1 (centres undefined) | 16.3 | -0.8 | 17.8%
CCOC(=O)CC(NC(=O)CCc1c(C)nc2cc(-c3ccccc3)nn2c1C)c1ccc(C)cc1 (centres undefined) | . | -12.9 | .
Cc1nc(N2CCOCC2)c2cc(-c3ccccc3)sc2n1 | -57.0* | -10.4 | 22.0%
CCOC(=O)Cc1csc(NC(=O)Cn2c(=O)oc3ccccc32)n1 | -8.8 | -4.9 | 3.9%
Cc1coc2c(C)c3oc(=O)c(CCC(=O)N4C[C@H]5C[C@@H](C4)c4cccc(=O)n4C5)c(C)c3cc12 | 2.6 | 34.9* | 0.0%
COc1ccc(C(=O)c2cn(Cc3ccccc3F)c3cc4c(cc3c2=O)OCCO4)cc1OC | . | 2.1 | .
Cc1ccn2c(NCc3ccccc3)c(-c3cccc(SC4CCCCC4)c3)nc2c1 | 103.3 | 41.3*! | -45.4%
COc1ccc(C(=O)CN2C3=NCCCN3c3ccccc32)cc1OC | -11.1 | -6.3 | -17.9%
Cc1cc(C)c(NC(=O)c2ccc(S(=O)(=O)N(C)C)cc2)c(C)n1 | -22.0 | -7.0 | 2.3%
COC(=O)Cn1nc(-c2ccc(C)cc2)c2ccccc2c1=O | -17.7 | -6.9 | -2.7%
Cc1c(C)n(C)c2ccc(C(=O)NCCCN3CCN(c4ccccc4F)CC3)cc12 | -82.4* | -3.0 | -47.3%
SMILES | DRD3 antagonist | DRD3 agonist | Integrin act MD
CN(C(=O)CC1C(=O)NCCN1Cc1cccc(F)c1F)C1CC(C)(C)NC(C)(C)C1 (centres undefined) | -18.2 | -0.6 | -11.2%
CCOc1cc(NC(=O)c2ccccn2)c(OCC)cc1NC(=O)c1ccc(Cl)cc1 | 21.5 | 0.9 | 0.0%
COC(=O)[C@]1(Sc2ccc(C)cc2)CC(=O)N[C@@H]1c1ccco1 | -69.3* | -8.3 | .
COc1ccccc1N1CCN(CCCNC(=O)Nc2ccccc2)CC1 | -28.7 | 21.6 | -4.6%
O=c1c2ccccc2[nH]c(=S)n1CCCN1CCN(c2ccccc2F)CC1 | -99.1* | 9.5 | 5.1%
COc1cccc(OC)c1OCCNCC1COc2ccccc2O1 (centres undefined) | -93.7* | -84.0 | .
CNCCCCOc1ccccc1-c1ccccc1 | -75.9* | -28.1 | -46.1%
CCOC(=O)N=Nc1c2ccccc2c2nc3no[nH]c3nc12 | -64.6* | -18.0 | -41.9%
COc1ccc(C)cc1NC(=O)CN1C(=O)COc2ccc(S(=O)(=O)N3CCCCCC3)cc21 | 1.2 | 2.5 | ?
O=C(NCCCN1CCCC1)Nc1ccc(F)cc1 | 1.4 | 3.9 | -45.7%
CN1CC(=O)N(CC(=O)Nc2ccc(Cl)c(C(F)(F)F)c2)C1=O | -6.1 | -0.5 | 12.6%
O=c1oc2cc(Oc3ccc(C(F)(F)F)cc3[N+](=O)[O-])ccc2c2c1CCC2 | -2.5 | -6.9 | 24.9%
CCC(C)(C)C1CCc2[nH]nc(C(=O)NCc3ccccn3)c2C1 (centres undefined) | 17.2 | 4.3 | -10.2%
Cn1cc(C(F)(F)F)nc1-c1ccc(OCC(O)CNCCOc2ccc(O)c(C(N)=O)c2)cc1 (centres undefined) | -3.9 | 101.5* | .
Clc1ccc(SCCCN2CCCCC2)cc1 | -80.1* | -17.5 | -46.0%
COC(=O)c1ccc(CN2CCC(CO)(CCOc3ccccc3)CC2)cc1 | ? | -15.9 | 15.3%
CC(=O)Nc1nnc(CSCc2ccc(F)cc2)s1 | -51.0* | 3.5 | 37.3%
O=C(O)c1cccc(NC2=C(Cl)C(=O)c3ccccc3C2=O)c1 | -90.3* | -29.0 | -42.2%
O=C(CN1C(=O)NC2(CCCCCCC2)C1=O)Nc1ccc(Br)cc1 | -13.4 | 3.2 | 20.9%
CCC(=O)Nc1nc2ccccc2n1CCN(CC)CC | -19.6 | -32.9 | 7.0%[7.66 µM]
COc1cc([N+](=O)[O-])cc(/C=N/NC(=O)CSc2ccccn2)c1O | -51.8* | -16.3 | -27.2%
COCCn1c(SCC(=O)N2CCCC(C)C2)nnc1-c1ccco1 (centres undefined) | 4.4 | -1.0 | 8.4%
CC1=Nc2ccccc2/C1=C/c1nc(-c2ccc(C)s2)oc1O | -2.3 | -3.7 | 8.7%
COc1ccc(/C=C2/CCC(CN3CCOCC3)C2=O)cc1 (centres undefined) | -66.9* | -21.9 | -54.6%
O=C1CSC(c2cccnc2)N1CC1CC1 (centres undefined) | 4.0 | 9.0 | -6.6%
SMILES | DRD3 antagonist | DRD3 agonist | Integrin act MD
COc1cc(CNCc2ccccc2)c(Br)cc1OC1CCCC1 | -62.2* | -17.8 | -49.0%
O=c1c2ccccc2sn1-c1ccc(F)cc1 | -53.6* | -22.6 | -43.3%
CCCNC(=O)c1csc2c1CCCCC2 | 1.4 | 0.7 | -17.4%
COc1nccnc1NS(=O)(=O)c1ccc(N=Cc2c(C)[nH]n(-c3ccccc3)c2=O)cc1 | ? | -10.5 | ?
O=C(NNC(=O)C1C2CCCCC21)c1coc(=O)c(Br)c1 (centres undefined) | 10.2 | -6.0 | -22.0%
CCOc1ccc(CC(=O)OCN2C(=O)c3ccccc3C2=O)cc1 | -6.8 | -1.2 | 6.6%
COc1ccc(CNS(=O)(=O)NCc2ccccc2F)cc1 | -10.4 | -9.9 | -41.6%
CC1CCc2nn(CC(=O)NCCCN3CCCCC3)cc2C1 (centres undefined) | -3.3 | -0.3 | 12.8%
CCCCC(=O)Nc1nnc(S(=O)(=O)N(CC)c2ccccc2)s1 | -0.4 | -3.0 | 0.0%
COc1ccc(N(C(=O)COc2ccccc2)C2C=CS(=O)(=O)C2)c(OC)c1 (centres undefined) | 2.3 | 12.7 | -12.2%
Cc1cc(C)c(C#N)c(N2CCN(S(=O)(=O)Cc3ccccc3)CC2)n1 | -6.8 | 2.0 | ?

High-throughput results deposited in PubChem BioAssay by National Center for Advancing Translational Sciences (NCATS).
